A selection: hits, their analogues and other compounds. The true share with any hit is near 11%.
NPR1 antag = blocks ANP-stimulated signaling of human Npr1 receptor; P16066; HEK293 hNpr1 GloSensor cGMP, ANP-stimulated luminescence; Potency, µM (top dose mostly 46.3 µM), most hits filed as inhibitors; hit rate 1.6% among 76,000; AID 1347048; calls by dose curve; further: nearly all actives have a fitted effect of over 60% in size
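HEK293 cells stably expressing human Npr1 and cGMP GloSensor pGS-40F, loaded 2 h with 2% GloSensor reagent, given compound 30 min at room temperature. Luminescence read before and 20 min after 0.1 nM hNppA.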
NIH3T3 tox = NIH 3T3 cell cytotoxicity. NIH 3T3 viability, CellTiter-Glo ATP luminescence, 48-72 h. Potency, µM (series often up to 96.7 µM), actives largely listed as inhibitors. hit rate 4.3% among 94,000. AID 1345082; further: nearly all actives have a fitted effect of over 55% in size
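NIH 3T3 cells at 400 cells/well received 23 nL of compound by pintool and were incubated 48 or 72 h at 37 °C. Viability was read as ATP-coupled CellTiter-Glo luminescence.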
FLuc inh = Photinus pyralis luciferase inhibition. purified P. pyralis luciferase, luminescence, biochemical. Potency, µM (doses to about 115 µM), actives largely listed as inhibitors. hit rate 2.5% among 76,000; further: nearly all actives have a fitted effect of over 65% in size
Target sequence (P08659 whole entry, looked up): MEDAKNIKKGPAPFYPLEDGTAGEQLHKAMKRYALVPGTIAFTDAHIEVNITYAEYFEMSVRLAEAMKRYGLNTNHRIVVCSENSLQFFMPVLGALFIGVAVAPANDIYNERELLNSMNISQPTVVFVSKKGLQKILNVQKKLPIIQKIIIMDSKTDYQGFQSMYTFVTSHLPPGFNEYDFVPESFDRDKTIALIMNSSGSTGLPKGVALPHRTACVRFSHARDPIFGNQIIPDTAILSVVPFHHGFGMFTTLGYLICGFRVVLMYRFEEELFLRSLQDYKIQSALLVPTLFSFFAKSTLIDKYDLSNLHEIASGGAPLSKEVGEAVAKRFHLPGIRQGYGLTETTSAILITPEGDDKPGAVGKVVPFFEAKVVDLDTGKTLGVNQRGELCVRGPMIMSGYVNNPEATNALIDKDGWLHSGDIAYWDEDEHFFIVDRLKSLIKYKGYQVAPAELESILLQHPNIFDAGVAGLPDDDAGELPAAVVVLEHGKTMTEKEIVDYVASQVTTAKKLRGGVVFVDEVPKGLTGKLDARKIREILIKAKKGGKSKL
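Inhibitors were tested against purified firefly luciferase in a biochemical, low-substrate format (both substrates at 10uM) and luminescence measured with a CCD imager.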
HEK293 tox = HEK 293 cell cytotoxicity; Potency, µM (doses to about 115 µM), hits mostly inhibitors; HEK 293 viability, ATP luminescence (CellTiter-Glo), 48-72 h; hit rate 6.6% among 94,000; AID 1345083; further: nearly all actives have a fitted effect of over 60% in size
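Pintool-delivered compounds were incubated with HEK 293 cells (250 cells/well) at 37 degree Celsius for 48 or 72 hr. ATP-dependent luminescence (CellTiter-Glo) then reported remaining viable cells.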
Each line names hits and unclear results; the compound was inactive in the other large screens; ! = not active in a repeat. Unless noted, the call rests on the fitted dose curve; in most records, active means well fitted curve in the direction sought with a large enough effect; inconclusive means small, poorly fitted or top-dose-only effect, or another doubt; inactive means no such curve, though single readings can be large; an effect the other way counts as inactive or inconclusive.

CC(C)C[C@@H]1N[C@H](C(=O)O)Cc2cn(CC3CCC3)c3cccc1c23	NIH3T3 tox 79µM, HEK293 tox 71µM
CCN(CC)C(=O)N1CCCC(Cc2ncc(C)n2Cc2ccc(F)cc2)C1 (configuration not stated)	NIH3T3 tox inconclusive, HEK293 tox inconclusive
COc1cc(CN2CCN(c3ncnc(C)c3C)CC2CCO)cc(OC)c1 (configuration not stated)	HEK293 tox inconclusive
CCN1C[C@H]2COc3cc(OC)ccc3[C@H]2N(C(=O)c2ccc(C)cc2)CCC1=O	NIH3T3 tox inconclusive (no result: NPR1 antag, FLuc inh)
CCC1CCCCN1CCNC(=O)c1cc2c(s1)CN(C1CCCC1)C2 (configuration not stated)	NIH3T3 tox inconclusive, FLuc inh inconclusive, HEK293 tox inconclusive
COc1nc2nc(CCc3ccccc3)n(C)c2cc1Nc1ccncn1	NIH3T3 tox inconclusive, FLuc inh 50.1µM
O=C(C1CC1)N1CCC(O)(c2csc(CN3CCc4ccccc4C3)n2)CC1	NIH3T3 tox inconclusive, HEK293 tox inconclusive
CN1CCN(C(=O)c2ccc3nc(-c4cccnc4)oc3c2)CC1	none (no result: NPR1 antag, FLuc inh)
Cc1cc(=O)n(CC(=O)Nc2ccc(C)c(C)c2)c(N(C)Cc2ccccc2)n1	NPR1 antag inconclusive, NIH3T3 tox inconclusive, HEK293 tox inconclusive
OCC1CN(C2CCC2)CC12CCN(Cc1cc(F)c(F)c(F)c1)CC2 (configuration not stated)	NIH3T3 tox inconclusive, HEK293 tox inconclusive
O=C(NCCNC(=O)C1CCCC1)c1cccc(-c2ccsc2)c1	NIH3T3 tox inconclusive, HEK293 tox 79.4µM (no result: NPR1 antag, FLuc inh)
COc1ccccc1N1CCN(C[C@@H]2C=C(C)[C@H](Cc3nnc(-c4cncn4C)o3)C[C@H]2C(C)C)CC1	NIH3T3 tox 35µM, HEK293 tox 13µM
COc1ccccc1NC(=O)Cn1c(N(C)Cc2ccccc2)nc(C)cc1=O	NIH3T3 tox inconclusive, HEK293 tox inconclusive
c1ccc(O[C@H]2COCCN(Cc3ccc(-c4ccccc4)cc3)C2)cc1	NIH3T3 tox inconclusive
CN1c2cc(C(=O)N3CCN(c4cccc(Cl)c4)CC3)ccc2C(=O)N2CCCCC21 (configuration not stated)	NIH3T3 tox inconclusive, HEK293 tox 45µM
O=[S+]([O-])(Nc1nncs1)c1ccc2c(c1)OCCN(Cc1ccccc1)C2	NIH3T3 tox inconclusive (no result: NPR1 antag)
O=C1NCCCCCN(C(=O)CC2CCCC2)[C@@H]2C[C@@H](C(=O)N3CCc4ccccc4C3)C[C@H]12	NIH3T3 tox inconclusive, HEK293 tox 31.6µM
COc1ccc(CC2CCOC3(CCN(C(=O)c4cc5ccccc5[nH]4)CC3)C2)cc1 (configuration not stated)	NIH3T3 tox inconclusive, HEK293 tox 32µM
COc1ccc(C(=O)Nc2ccc(-c3noc([C@@H]4CCCN4Cc4ccncc4)n3)cn2)cc1	NPR1 antag 13µM, NIH3T3 tox inconclusive, FLuc inh inconclusive, HEK293 tox inconclusive
O=C(C1CCCN1C(=O)C1CC1)N1CCC(c2ccccc2)CC1 (configuration not stated)	none (no result: NPR1 antag, FLuc inh)
CCCOCCCNC(=O)c1c(C)noc1-c1cc(OC)cc(OC)c1	HEK293 tox inconclusive
CN(C)CCNC(=O)c1ccnc(-c2nnc3ccc(N(C)c4ccccc4)nn23)c1	NIH3T3 tox inconclusive, HEK293 tox inconclusive
O=C1Nc2ccccc2C12CCN(Cc1ccc(F)cc1)C2 (configuration not stated)	HEK293 tox inconclusive (no result: NPR1 antag, FLuc inh)
Cc1cccc(C(=O)N2CCCC(c3noc(COc4ccccc4F)n3)C2)c1 (configuration not stated)	NIH3T3 tox inconclusive, HEK293 tox inconclusive
COc1ccccc1-c1cnc(Nc2cccnc2)c2c1CCO2	NPR1 antag inconclusive, NIH3T3 tox inconclusive, FLuc inh inconclusive, HEK293 tox 79µM
O=C(c1n[nH]c2c1CCCC2)N1CCC2(CC1)N=C(c1ccccc1)NO2	FLuc inh 28µM, HEK293 tox inconclusive
COc1ccc(-c2cc(-c3cccc(C(N)=O)c3)cn3cncc23)cc1	NIH3T3 tox 40µM, HEK293 tox inconclusive
CCS(=O)(=O)Nc1ccc(C2(C(=O)Nc3cccc(F)c3C)CCCCC2)cc1	NIH3T3 tox inconclusive, HEK293 tox 39.8µM
O=C(CN1CCCCCCC1)N1CCn2nc(Cc3ccccc3)cc2C1	NIH3T3 tox inconclusive
Cn1ncc2c(C(=O)Nc3cccc(Cl)c3)cc(-c3ccccc3C(F)(F)F)nc21	HEK293 tox inconclusive (no result: NPR1 antag, FLuc inh)
O=C(Nc1nccs1)c1ccc2c(c1)OCCN(c1ccccc1)C2	NIH3T3 tox inconclusive, FLuc inh inconclusive
CCc1cccc(NC(=O)Cn2c(Nc3cc(C)cc(C)c3)nc(C)cc2=O)c1	HEK293 tox 40µM
Cc1nn(C)c(C)c1CCN(C)C(=O)CCC1CCN(C(=O)c2ccccc2F)CC1	none
COc1ccccc1-c1[nH]nc2ncc(-c3ccnc(C)c3)nc12	NIH3T3 tox inconclusive, HEK293 tox inconclusive
N[C@@H]1CC[C@H](C(=O)NCc2csc(N3CCCC3)n2)C1	NIH3T3 tox inconclusive, HEK293 tox inconclusive
CC1=C[C@@H](CNC(=O)CCCC(=O)O)[C@H](C(C)C)C[C@H]1Cc1nc2c(C)cccc2[nH]1	none
OC(c1nc(Nc2ccc(Cl)c(C(F)(F)F)c2)n[nH]1)C1CC1 (configuration not stated)	NPR1 antag inconclusive, NIH3T3 tox 50.1µM, FLuc inh inconclusive, HEK293 tox 56.2µM
Cc1cccc(NC(=O)c2cc3c(N4CCSCC4)nc(C)cn3n2)c1	NIH3T3 tox inconclusive, HEK293 tox 40µM
O=C(NCCc1ccccn1)C1CN(C2CCCC2)C(=O)N1 (configuration not stated)	none (no result: NPR1 antag, FLuc inh)
CN1CCC2(C1)CN(CC1CC1)c1ccc(C(=O)NCCOc3ccccc3)cc12 (configuration not stated)	NIH3T3 tox 40µM, HEK293 tox 56µM
Cc1oc(C(O)c2ccccc2)nc1C(=O)Nc1ccc(C(=O)Nc2ccccc2)cc1 (configuration not stated)	NPR1 antag inconclusive, NIH3T3 tox 45µM, FLuc inh inconclusive, HEK293 tox 32µM
COc1ccc(CC(=O)N2CCN(c3nccc(Nc4ccccc4F)n3)CC2)cc1	NIH3T3 tox inconclusive, HEK293 tox 44.7µM (no result: NPR1 antag, FLuc inh)
O=C(Cn1nc2c(cc1=O)CCCCC2)NCCn1ccc2c(Cl)cccc21	NIH3T3 tox inconclusive, HEK293 tox 79.4µM
O=C(C1CCCN([S+](=O)([O-])c2cccc(C(F)(F)F)c2)C1)N1CCC(c2nc3ccncc3[nH]2)C1 (configuration not stated)	none (no result: NPR1 antag, FLuc inh)
O=C(c1nc2cccnc2n(CCc2ccccc2)c1=O)N1CCN(C(=O)C2CC2)CC1	none (no result: NPR1 antag, FLuc inh)
COC(=O)C1=C(C)N=C2SC=C(CC(=O)N(C)Cc3ccco3)N2C1c1cccc(Cl)c1 (configuration not stated)	NPR1 antag inconclusive, NIH3T3 tox inconclusive, HEK293 tox 25µM
O=C1NC(=NC2CCCC2)C2(CCN(Cc3ccsc3)C2)N1c1cccnc1 (configuration not stated)	HEK293 tox inconclusive (no result: NPR1 antag, FLuc inh)
COCCNC(=O)[C@H]1C[C@H](Oc2ccccc2)CN1C(=O)c1cccc(OC)c1	none
O=C(C[C@@H]1CCNC[C@@H]1Cc1cc(COc2ccccc2)on1)N1CCC(Cc2ccccc2)CC1	NIH3T3 tox 28µM, HEK293 tox 25µM
O=C(NCc1ccccc1)C1CCCN(Cc2cccc(-c3ccsc3)c2)C1 (configuration not stated)	NIH3T3 tox 40µM, HEK293 tox inconclusive (no result: NPR1 antag, FLuc inh)

Bioassay records deposited in PubChem by National Center for Advancing Translational Sciences (NCATS).
